Test results as given in PubChem BioAssay.
Activity calls are given as the source filed them.

How the values were obtained:
[1] = binders of probe aFSTL3 on microarray, primary screen, stem cell growth factor project, biochemical, small-molecule microarray, fluorescence 635/667 (AID 1064); conditions: higher = more signal;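 also: measures binding of the biotinylated anti-FSTL3 antibody to printed compounds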
[2] = binders from COS7 lysate, DM2A8 probe, primary screen, torsin A project, cell lysate, small-molecule microarray, fluorescence 635/667 (AID 1065); conditions: higher = more signal, COS7 lysate expressing mutant human TOR1A
[3] = binders of probe aFGF2 on microarray, primary screen, stem cell growth factor project, biochemical, small-molecule microarray, fluorescence 635/667 (AID 1067); conditions: higher = more signal;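 also: measures binding of biotinylated aFGF2 protein to printed compounds on slides; z-score merges feature fluorescence and signal-to-noise across triplicate slides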
[4] = binders of probe aFGF10 on microarray, primary screen, stem cell growth factor project, biochemical, small-molecule microarray, fluorescence 635/667 (AID 1071); conditions: higher = more signal;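 also: score merges 667 nm spot intensity and signal to noise from triplicate slides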
[5] = target: Neurogenic locus notch homolog protein 2 (Homo sapiens) (UniProt Q04721); test: Notch2 binders on small-molecule microarrays, primary screen, biochemical, small-molecule microarray, 635 nm fluorescence, stem cell growth factors (AID 1073); conditions: Notch2 binding, higher = more signal
Neurogenic locus notch homolog protein 2 (Homo sapiens), sequence (Q04721 whole entry, looked up, canonical isoform): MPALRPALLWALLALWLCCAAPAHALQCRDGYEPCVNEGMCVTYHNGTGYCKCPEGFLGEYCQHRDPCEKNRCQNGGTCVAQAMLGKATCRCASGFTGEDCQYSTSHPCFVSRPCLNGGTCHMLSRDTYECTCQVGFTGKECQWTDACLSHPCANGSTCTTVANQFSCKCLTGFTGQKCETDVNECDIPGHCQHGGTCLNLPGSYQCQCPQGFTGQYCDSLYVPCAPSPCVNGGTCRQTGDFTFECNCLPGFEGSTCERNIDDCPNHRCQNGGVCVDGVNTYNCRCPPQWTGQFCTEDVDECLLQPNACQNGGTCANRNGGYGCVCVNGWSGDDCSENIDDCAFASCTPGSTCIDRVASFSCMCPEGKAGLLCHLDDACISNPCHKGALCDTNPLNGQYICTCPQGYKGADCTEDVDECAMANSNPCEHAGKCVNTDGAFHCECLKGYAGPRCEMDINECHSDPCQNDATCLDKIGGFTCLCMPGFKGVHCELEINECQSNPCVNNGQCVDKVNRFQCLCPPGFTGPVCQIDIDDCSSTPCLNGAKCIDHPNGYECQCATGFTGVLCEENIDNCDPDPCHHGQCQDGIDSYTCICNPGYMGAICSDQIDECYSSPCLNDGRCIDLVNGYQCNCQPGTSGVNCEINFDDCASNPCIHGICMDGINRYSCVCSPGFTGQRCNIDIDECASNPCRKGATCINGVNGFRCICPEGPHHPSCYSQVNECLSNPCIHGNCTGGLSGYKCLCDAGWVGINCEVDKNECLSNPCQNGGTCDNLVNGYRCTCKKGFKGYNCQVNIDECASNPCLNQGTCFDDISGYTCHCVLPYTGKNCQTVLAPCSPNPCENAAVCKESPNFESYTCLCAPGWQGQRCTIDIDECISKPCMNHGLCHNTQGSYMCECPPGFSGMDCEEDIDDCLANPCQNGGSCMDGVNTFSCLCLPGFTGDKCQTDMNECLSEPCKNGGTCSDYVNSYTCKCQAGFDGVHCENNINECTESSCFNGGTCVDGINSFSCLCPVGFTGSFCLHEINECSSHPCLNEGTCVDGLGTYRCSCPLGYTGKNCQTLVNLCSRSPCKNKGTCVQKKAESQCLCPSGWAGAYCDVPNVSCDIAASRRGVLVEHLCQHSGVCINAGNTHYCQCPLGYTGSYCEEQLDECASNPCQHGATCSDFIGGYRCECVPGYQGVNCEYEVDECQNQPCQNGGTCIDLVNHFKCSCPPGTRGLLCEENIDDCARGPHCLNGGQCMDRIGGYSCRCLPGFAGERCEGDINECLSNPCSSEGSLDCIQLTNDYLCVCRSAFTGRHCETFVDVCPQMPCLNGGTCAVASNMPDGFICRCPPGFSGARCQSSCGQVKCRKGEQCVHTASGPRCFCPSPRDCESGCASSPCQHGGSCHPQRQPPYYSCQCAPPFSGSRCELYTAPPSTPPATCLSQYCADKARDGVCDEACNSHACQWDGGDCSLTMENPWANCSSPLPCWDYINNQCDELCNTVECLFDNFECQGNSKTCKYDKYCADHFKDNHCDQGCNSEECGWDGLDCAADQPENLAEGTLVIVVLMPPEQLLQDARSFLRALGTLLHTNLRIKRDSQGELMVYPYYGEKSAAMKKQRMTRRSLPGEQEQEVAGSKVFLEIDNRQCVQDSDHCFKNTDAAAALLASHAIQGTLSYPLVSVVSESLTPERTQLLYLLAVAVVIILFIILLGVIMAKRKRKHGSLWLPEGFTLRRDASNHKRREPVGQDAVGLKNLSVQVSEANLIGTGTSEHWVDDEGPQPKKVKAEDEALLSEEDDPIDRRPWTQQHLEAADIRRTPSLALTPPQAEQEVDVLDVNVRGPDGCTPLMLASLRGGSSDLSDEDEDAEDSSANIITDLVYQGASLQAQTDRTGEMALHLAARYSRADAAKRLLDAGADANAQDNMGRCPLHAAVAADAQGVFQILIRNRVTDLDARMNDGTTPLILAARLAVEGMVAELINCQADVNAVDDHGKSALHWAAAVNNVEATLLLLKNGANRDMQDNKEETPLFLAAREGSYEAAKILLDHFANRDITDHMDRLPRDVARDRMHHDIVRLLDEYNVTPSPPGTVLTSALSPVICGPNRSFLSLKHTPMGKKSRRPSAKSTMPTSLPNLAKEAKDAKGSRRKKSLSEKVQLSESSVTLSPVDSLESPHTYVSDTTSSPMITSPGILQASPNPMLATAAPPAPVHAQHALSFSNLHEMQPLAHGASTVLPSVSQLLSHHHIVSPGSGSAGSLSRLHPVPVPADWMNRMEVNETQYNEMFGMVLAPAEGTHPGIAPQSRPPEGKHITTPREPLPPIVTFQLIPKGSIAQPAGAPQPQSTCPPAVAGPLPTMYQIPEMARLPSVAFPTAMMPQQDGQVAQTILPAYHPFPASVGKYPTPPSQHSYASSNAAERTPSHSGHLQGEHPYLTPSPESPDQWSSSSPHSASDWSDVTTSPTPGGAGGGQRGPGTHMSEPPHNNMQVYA

[6] = target: Pro-neuregulin-1, membrane-bound isoform (Homo sapiens) (UniProt Q02297); test: NRG1 binders on small-molecule microarrays, primary screen, psychiatric disease protein project, biochemical, small-molecule microarray, fluorescence 635/667 (AID 1075); conditions: NRG1 binding, 635 nm fluorescence, higher = more signal;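 also: score combines 667 nm spot fluorescence with signal to noise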
Pro-neuregulin-1, membrane-bound isoform (Homo sapiens), sequence (Q02297 whole entry, looked up, the tested form may be a part, canonical isoform): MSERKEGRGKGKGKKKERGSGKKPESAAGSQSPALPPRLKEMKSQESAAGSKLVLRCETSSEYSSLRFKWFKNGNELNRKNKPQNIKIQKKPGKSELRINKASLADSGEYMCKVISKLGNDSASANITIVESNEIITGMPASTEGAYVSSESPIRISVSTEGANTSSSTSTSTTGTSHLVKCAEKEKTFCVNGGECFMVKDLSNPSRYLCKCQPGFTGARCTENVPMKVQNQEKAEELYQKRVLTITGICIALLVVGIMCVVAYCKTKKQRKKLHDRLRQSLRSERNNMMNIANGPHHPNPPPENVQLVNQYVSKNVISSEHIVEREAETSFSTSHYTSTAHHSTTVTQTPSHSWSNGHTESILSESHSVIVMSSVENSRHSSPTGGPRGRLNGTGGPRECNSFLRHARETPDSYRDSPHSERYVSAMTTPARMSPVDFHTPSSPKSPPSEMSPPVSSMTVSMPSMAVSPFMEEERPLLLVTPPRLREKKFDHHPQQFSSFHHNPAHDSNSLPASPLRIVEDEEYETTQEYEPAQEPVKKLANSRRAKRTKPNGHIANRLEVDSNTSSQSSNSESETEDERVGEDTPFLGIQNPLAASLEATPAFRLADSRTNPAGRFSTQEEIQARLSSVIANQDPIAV

[7] = tested on: Neuregulin-1 EGF-like domain; test: binders of neuregulin-1 EGF-like domain, primary screen, biochemical, small-molecule microarray, 635 nm fluorescence (AID 1081); conditions: small-molecule microarray binding, higher = more signal;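 also: binding of the protein to compounds printed on small-molecule microarray slides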
[8] = FRG1 promoter luciferase signal modulators, primary screen, FRG1 inhibition for FSHD, cell-based, C2C12 myotubes, firefly/Renilla luciferase, luminescence (AID 1084); conditions: higher = more signal, called active from +8 up or from −8 down
[9] = binders of probe aFST on microarray, primary screen, stem cell growth factor project, biochemical, small-molecule microarray, fluorescence 635/667 (AID 1086); conditions: higher = more signal;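 also: score merges 667 nm fluorescence with signal-to-noise of each printed compound spot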
[10] = binders of probe aHhip on microarray, primary screen, stem cell growth factor project, biochemical, small-molecule microarray, fluorescence 635/667 (AID 1087); conditions: higher = more signal;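 also: score merges spot fluorescence at 667nm with spot signal to noise ratio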

| Structure (SMILES) | composite z-score [1] | composite z-score [2] | composite z-score [3] | composite z-score [4] | composite z-score [5] | composite z-score [6] | composite z-score [7] | z-score [8] | composite z-score [9] | composite z-score [10] |
| --- | --- | --- | --- | --- | --- | --- | --- | --- | --- | --- |
| COC(=O)C(CC#Cc1ccc2c(c1)[C@]1(C(=O)N2)[C@H](C(=O)N2CCc3cc(OC)c(OC)cc3C2)[C@H]2C(=O)O[C@H](c3ccccc3)[C@H](c3ccccc3)N2[C@@H]1c1ccccc1OCCO)C(=O)OC | -0.385 | 1.03 | -0.0037 | 0.738 | 1.15 | 1.67 | 1.25 | 1.31 (inactive) | 0.529 | -0.0346 |
| C=CCC(OC(C)=O)[C@@H]1[C@@H](N(Cc2cccc3ccccc23)C(=O)c2ccc(-c3ccccc3)cc2)c2cc(OCCCO)ccc2N1C(=O)Cc1ccc2ccccc2c1 (stereo not given in full) | -0.141 | 0.14 | -0.0171 | -0.272 | 0.07 | 0.022 | -0.374 | -0.94 (inactive) | 0.481 | -0.134 |
| C=C(COC)C(=O)CC[C@H](OC(=O)c1cccnc1)c1ccc(OCCO)cc1 | -0.21 | 0.43 | -0.133 | 1.2 | 0.144 | 0.865 | 1.29 | -0.742 (inactive) | 0.21 | -0.0618 |
| CCCCC(O)C1C=CC2C(=O)N(c3ccccc3)C(=O)C2N1Nc1ccccc1 (stereo not given) | 0.436 | -0.572 | -0.0414 | 0.43 | 1.2 | 1.62 | 1.12 | 0.0165 (inactive) | 0.545 | -0.137 |
| CCOC(=O)c1cn(C[C@H](Cc2ccccc2)NC(=O)N[C@H](CO)CCc2oc(C(C)=O)c(C(=O)OC)c2C(=O)OC)nn1 | -0.562 | -0.0438 | -0.101 | 1.09 | 1.47 | 0.553 | 1.39 | 0.872 (inactive) | 0.863 | -0.0383 |
| COc1ccc([Si](C)(C)[C@@H]2[C@@H](CC(=O)N3Cc4ccccc4C[C@H]3CO)O[C@]3(C(=O)N(Cc4cccc(N5CCOC5=O)c4)c4ccccc43)[C@H]2C)cc1 | -0.38 | 0.671 | -0.0264 | 0.147 | 0.331 | 0.309 | 0.876 | -1.64 (inactive) | 0.0495 | -0.0618 |
| CC1CC/C=C\[C@H]2OC34C=CCN(Cn5nnc6ccccc65)C(=O)[C@H]3N(CCCCCCO)C(=O)[C@@H]4C2C(=O)O1 (stereo not given in full) | 0.372 | -1.11 | -0.176 | -0.539 | -0.964 | 2.14 | 1.59 | -0.863 (inactive) | -0.541 | -0.169 |
| C=C(CCCC)C(=O)CC[C@H](OC(=O)c1ccccc1-c1ccccc1C(=O)O)c1ccc(OCCO)cc1 | -0.441 | 1.06 | -0.0876 | 0.315 | -0.181 | 1.13 | 1.19 | -0.62 (inactive) | 0.393 | -0.236 |
| CCC(CC)C(O)C1C=CC2C(=O)N(c3ccccc3)C(=O)C2N1Nc1ccccc1F (stereo not given) | -0.226 | 1.01 | -0.0222 | 0.715 | 1.48 | 1.29 | 1.38 | -0.556 (inactive) | 1 | 0.0373 |
| Cc1ccc(S[C@]2(C(=O)NCc3ccccc3)CC(=O)N(Cc3ccccc3C(F)(F)F)[C@@H]2c2ccc(CO)cc2)cc1 | 0.563 | -0.355 | -0.105 | -0.659 | -1.44 | 0.642 | -1.08 | -1.92 (inactive) | -0.633 | -0.204 |
| COc1ccc([Si](C)(C)[C@@H]2[C@@H](CC(=O)N3CCC[C@H]3CO)O[C@]3(C(=O)N(Cc4ccc(N5CCOC5=O)cc4)c4ccccc43)[C@H]2C)cc1 | -0.29 | 0.59 | -0.155 | -0.0087 | 0.01 | 0.717 | 1.01 | -2.49 (inactive) | 0.138 | -0.0994 |
| C#CCN1[C@@H](Cc2ccccc2)C(=O)O[C@H](Cc2ccccc2)[C@@H]1/C=C/C1CC1 | -0.733 | 0.819 | -0.0807 | 0.289 | -0.271 | -0.151 | 0.86 | -3.46 (inactive) | 0.426 | 0.198 |
| C=CC1c2cc(O)c(OC)cc2CCN1C (stereo not given) | 0.0043 | -0.231 | -0.103 | 0.275 | -0.208 | 0.0582 | 1.06 | -0.201 (inactive) | 0.0531 | 0.0373 |
